SMN2 splice enh: SMN2 splice variant enhancement; AID 1458; 2.8% of 210,000 active; HEK293 SMN2-luciferase splicing reporter, luminescence, 30-36 h; Potency, µM (doses to about 46.1 µM), for the others: top-dose activity change, positive = activation, hits mostly activators; note: % of control where 0% means no effect; nearly all actives have a fitted effect of over 55% in size
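HEK293 cells carry an SMN2 […]–luciferase reporter in which exon 7 inclusion puts luciferase in frame. Cells were plated 10-12 h before compound addition, then incubated 30-36 h at 37C. ONE-Glo luminescence was read; sodium butyrate at 4.5 mM final served as control.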
Rab9 promoter act: activators of Rab9 promoter; Huh7 Rab9 promoter-luciferase reporter, luminescence, 24 h; Potency, µM (titrated, usually from 9.22 µM), without a hit: top-dose activation, negative = inhibition, hits mostly activators; 2.8% of 320,000 active; AID 485297; note: % of control where 0% means no effect; nearly all actives have a fitted effect of over 60% in size
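Luminescence read-out: Huh7 cells stably expressing Rab9-luciferase, treated 24 h with compound at 37 °C, then lysed with luciferase reagent for 10 min at ambient before reading.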
Luc counter: counter-screen: inhibitors of Kinase-Glo firefly luciferase; Q27757; Kinase-Glo luciferase, ATP luminescence, 8 min; Potency, µM (titrated, usually from 38.3 µM), for the others: top-dose activity change, negative = inhibition, most hits filed as inhibitors; 0.28% of 200,000 active; AID 1379; note: % is set by controls: 0 for no effect and ±100 for the full control effect; nearly all actives have a fitted effect of over 60% in size
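Luminescence was the read-out, taken after 8-minute incubation at ambient temperature. Luciferase turned over luciferin with 10 uM ATP in imidazole pH 7.2 buffer containing KCl, MgCl2, Tween 20 and BSA.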
ELG1 genotoxic: genotoxicity induction in ELG1-luciferase HEK293T cells. HEK293T ELG1-luciferase reporter, luminescence, 16 h. Potency, µM (titrated, usually from 46 µM), without a hit: at the highest dose activity change, positive = activation, most hits filed as activators. 1.3% of 330,000 active; note: % of control where 0% means no effect; nearly all actives have a fitted effect of over 60% in size
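Step 1: seed 2,000 HEK293T ELG1-luciferase cells per well. Step 2: add compound or DMSO, incubate 16 hr at 37 °C. Step 3: ONE-Glo, 30 min at room temperature, read luminescence.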
NPC1 prom act: NPC1 promoter activation; Huh7 NPC1 promoter luciferase reporter, 24 h; Potency, µM (titrated, usually from 9.22 µM), inactives show top-dose activation, actives largely listed as activators; 2.4% of 320,000 active; AID 485313; note: % of control where 0% means no effect; nearly all actives have a fitted effect of over 60% in size
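Quantitative HTS used a cell-based reporter: Huh7 cells stably bearing the NPC1 promoter upstream of luciferase were treated with compounds for 24 h, and promoter activation was read as luminescence.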
FLuc modulator: counter-screen for miR-21 project: firefly luciferase inhibitors or activators. P08659. purified FLuc, Km substrates, luminescence inhibition. Potency, µM (highest dose often 57.5 µM), for the others: at the top dose activity change, negative = inhibition, actives largely listed as inhibitors. 6.9% of 360,000 active. AID 588342;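 note: plate controls were vehicle for no effect and reference inhibitor for full effect; nearly all actives have a fitted effect of over 55% in size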
Target sequence (P08659 whole entry, looked up): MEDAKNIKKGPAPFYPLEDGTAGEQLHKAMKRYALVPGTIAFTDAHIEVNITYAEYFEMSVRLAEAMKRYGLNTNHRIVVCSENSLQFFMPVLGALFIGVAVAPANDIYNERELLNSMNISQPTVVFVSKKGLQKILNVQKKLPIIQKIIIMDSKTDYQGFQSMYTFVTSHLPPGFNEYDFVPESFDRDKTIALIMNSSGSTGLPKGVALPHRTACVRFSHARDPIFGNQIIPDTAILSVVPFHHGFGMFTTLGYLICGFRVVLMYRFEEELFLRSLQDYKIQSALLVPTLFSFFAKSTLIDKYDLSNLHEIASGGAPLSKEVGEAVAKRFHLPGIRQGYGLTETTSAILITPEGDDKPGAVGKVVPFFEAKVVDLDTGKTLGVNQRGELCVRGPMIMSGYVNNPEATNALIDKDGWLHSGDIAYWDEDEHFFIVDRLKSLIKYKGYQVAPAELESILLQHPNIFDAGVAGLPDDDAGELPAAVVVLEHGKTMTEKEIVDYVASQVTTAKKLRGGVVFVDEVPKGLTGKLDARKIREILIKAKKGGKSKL
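Purified P. pyralis luciferase, 10 nM final, with Km-level 10 uM D-luciferin and 10 uM ATP in 50 mM Tris acetate pH 7.5, 10 mM Mg acetate, 0.01% Tween-20, 0.05% BSA; 6-point qHTS titration about 60 µM downward; luminescence read.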
The depositor's hits bear a star; ? = inconclusive; . = not tested or not shown; ! = not active in a repeat; [ ] = another dose, or the depositor's remark. This is a sample that favours compounds with a hit; in the whole collection about 7.3% have one here. Calls come from the whole dose curve; as a rule, active = well fitted curve in the direction sought with a large enough effect; inconclusive = small, poorly fitted or top-dose-only effect, or another doubt; inactive = no such curve, though single readings can be large; an effect the other way counts as inactive or inconclusive. Potency is the fitted concentration of half-maximal effect.

SMILES	SMN2 splice enh	Rab9 promoter act	Luc counter	ELG1 genotoxic	NPC1 prom act	FLuc modulator
CCOc1ccc(NS(=O)(=O)c2ccc3[nH]cc(C(=O)NCC4CCCO4)c(=O)c3c2)cc1 (stereo unspecified)	1%	-3%	-1%	3%	?	27µM*!
O=C(Cn1nc(-c2ccccc2)nc(Cc2ccccc2)c1=O)Nc1ccccc1	.	.	.	.	.	-5%
Cc1cc(C(=O)Nc2ccc(Br)cc2)cs1	.	0.63µM*	.	6.5µM*	?	19µM*
COc1ccc(N2CCN(CCCNC(=O)c3nnc(Cc4ccc(F)cc4)o3)CC2)cc1	.	.	.	.	.	-15%
O=C1NN(c2cccc(Br)c2)C(=O)/C1=C\c1ccccc1	.	0%[1.84 µM]	.	0%	2%	?
O=C(O)Cc1ccc(NC(=O)c2cnccn2)cc1	-7%	0%	-9%	0%	-1%	?
COc1ccc2cnoc(=O)c2c1OC	-10%	.	-1%	.	.	.
Cc1oc(-c2ccccc2)cc1C(=O)Nc1ccccc1	29%	-1%	-3%	-1%	10%	-16%
CCC(C)c1ccc(OCc2ccc(C(=O)O)o2)cc1 (stereo unspecified)	.	?	.	0.41µM*	?	3µM*
Cn1cnc2c(=O)oc3ccc(S(=O)(=O)N4CCN(c5cccc(Cl)c5)CC4)cc3c21	.	.	.	.	.	-1%
Cc1cc(C)cc(-n2c(SCC(=O)Nc3ccccc3F)nc3c(oc4ccccc43)c2=O)c1	-7%	.	.	.	.	-6%
CCOC(=O)c1cc(-c2ccccc2)n(CC(=O)Nc2ccccc2OCC)c1C	.	.	.	.	.	-2%
C=CCn1c(NCc2ccc3c(c2)OCO3)nc2ccccc21	-3%	24%	-5%	30%	14%	15µM*
Cn1c(-c2ccc(C=O)s2)nc2ccccc21	25%	1%	-15%	15µM*	-2%	?
O=C(Nc1cccc(-c2cnc3ccccc3n2)c1)c1ccncc1	4%	0%	0%	2%	1%	?
Cc1cc(NC(=O)c2coc(=O)c(Br)c2)ccc1C(C)C	.	?	.	?	18%	5.4µM*
Cn1c(SCn2nnc3ccccc3c2=O)nc2ccccc2c1=O	-24%	-14%	1%	2%	-6%	-8%
CC(=O)NNc1ncnc2c1cnn2-c1ccc(C)c(C)c1	22%	20%	-2%	?	11%	?
CN(C)CCCO[C@H]1C([C@H](O)CO)O[C@@H]2OC(C)(C)O[C@@H]21 (stereo partly specified)	-3%	.	-6%	.	.	.
CCOc1ccc(OCc2ccc(C(=O)N3N=C(C(F)F)CC3(O)C(F)F)o2)cc1 (stereo unspecified)	?	4µM*	-6%	2%	28%	-1%
CCOC(=O)C(C)N1C(=O)S/C(=C/c2cc(C)n(-c3ccncc3)c2C)C1=O (stereo unspecified)	-20%	21%	-1%	-5%	0%	?
Clc1cccc(Cl)c1Cn1ccc(C2CC2)n1	?	3.2µM*	-7%	?	?	12µM*
C=CCn1c(C)cc(C(=O)COC(=O)C2CC(=O)N(CCc3ccc(OC)c(OC)c3)C2)c1C (stereo unspecified)	.	9%	.	-1%	10%	-3%
CCCCn1c(=O)c2oc3ccccc3c2n(CC(=O)Nc2cc(C)ccc2C)c1=O	.	.	.	.	.	0%
CCc1cccc(NC(=O)c2c(N3CCCC3=O)c3cc(C)ccc3n2C)c1	.	.	.	.	.	-11%
SMILES	SMN2 splice enh	Rab9 promoter act	Luc counter	ELG1 genotoxic	NPC1 prom act	FLuc modulator
O=C(NC1CCCC1)c1ccc(CSc2nc3cccnc3n2Cc2ccccc2F)cc1	.	.	.	.	.	-17%
CCn1nc(NS(=O)(=O)c2cccc3nonc23)c2cc3ccc(C)cc3nc21	.	3%	.	4%	1%	30µM*
CC(=O)Nc1ccccc1-c1nc2ccccc2n(CC(=O)c2ccc(C)c(C)c2)c1=O	.	.	.	.	.	-2%
COc1cc(SC)ccc1C(=O)NNC(=O)c1cc(C)oc1C	.	1.3µM*	.	?	3.2µM*	1.9µM*
CCOC(=O)c1ccc(NS(=O)(=O)c2cn(C)c(C)n2)cc1	.	.	.	.	.	0%
O=C(O)/C=C/C(=O)NNC(=O)c1ccc(Cl)cc1Cl	.	14%	-2%	-6%	-3%	-18%
CN(C)C=NC(=O)c1cc(C(=O)c2ccccc2Cl)c[nH]1	-4%	-6%	-2%	1%	1%	1%
O=C(Cn1ncc2c3ccccc3n(Cc3cccc(Cl)c3)c2c1=O)NCCCN1CCCCC1	7%	.	.	.	.	-2%
Cc1ccc(C(=O)c2oc3ccccc3c2NC(=O)c2nc(S(C)(=O)=O)ncc2Cl)cc1F	0%	.	.	.	.	-1%
CC(C)=CC(=O)Nc1nnc(C(C)C)s1	11µM*	2.5µM*	4%	?	3.2µM*	12µM*
CC(C)(C)c1ccc(NC(=O)C(=O)C2C(=O)Nc3ccccc32)cc1 (stereo unspecified)	2%	21%	0%	0%	15%	12µM*
c1ccc(Cn2nc(-c3ccccc3)nc2-c2ccccc2)cc1	25%	18%	-10%	?	13%	21µM*
CCOc1ccc(NC(=O)CCc2c(C)nc3cc(-c4ccc(Cl)cc4)nn3c2C)cc1	-17%	.	.	.	.	6.7µM*
COc1cc(NC(=O)c2cnc(N)s2)cc(C(=O)Nc2cccc(C(F)(F)F)c2)c1	.	11%	.	-3%	13%	12µM*
COc1cccc(-c2ncc3ccccn23)c1	14µM*	2.8µM*	-14%	?	4µM*	8.5µM*
CC(=O)c1cccc(NC(=O)c2nc3ccccc3n(C)c2=O)c1	23%	.	.	.	.	3.8µM*
CC(=O)c1cnc2c(-c3ccc(Cl)cc3)cnn2c1C	13µM*	?	-2%	?	22%	?
c1ccc2nc(-c3nc4ccccc4[nH]3)ccc2c1	0.4µM*	0.63µM*	8.9µM*	.	2.8µM*	0.3µM*
CCOC(=O)C1=C(COC(=O)c2cccc(Br)c2)NC(=O)NC1C (stereo unspecified)	.	0%	.	2%	9%	2%
COc1cccc(NC(=O)c2ccc3c(c2)C(=O)N(CC2CCCO2)C3=O)c1 (stereo unspecified)	.	0%	.	3%	3%	17µM*
COc1ccc(NC(c2ccc(F)cc2)c2nnc(-c3ccccc3Cl)o2)cc1Cl (stereo unspecified)	-25%	.	.	.	.	1%
Cc1ccc(C(=O)c2coc3ccc(O)cc23)cc1	.	20%	.	?	?	1.1µM*
CC1CN(C(=S)SCCN2Cc3ccccc3C2=O)CC(C)O1 (stereo unspecified)	-19%	8%	-2%	0%	1%	-10%
Cc1ccc(/C=N/N=C/c2ccc(C)cc2)cc1	?	?	-3%	21µM*	?	2.4µM*
COc1cccc(CN(C)C(=O)c2ccc(COc3ccc(Cl)cc3)cc2)c1OC	.	29%	.	?	?	13µM*
Cc1cc(C)c2c(C)c(C(=O)N3CCC(c4nc5ccccc5s4)CC3)oc2c1	.	.	.	.	.	-17%
O=C(Nc1ccc2nc3n(c(=O)c2c1)CCCCC3)c1cccc(C(F)(F)F)c1	2%	.	.	.	.	-15%

Compound activity (PubChem BioAssay)
